From the supplement of paper PMC11417369
Whole data set: some 25,000 sequences, median “ln(normalized median fluorescence intensity)” near 7.1, cut for the highest 2% near 10. The entries come from a sample that favours the highest values as a whole.

system: PfSIP2 AP2 domain 1 (GST-tagged); assay: gcPBM binding intensity (ln(normalized median fluorescence intensity)); higher = stronger DNA binding
In short: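 Binding intensity values are the highest Masliner-normalised natural-log median intensity among replicate spots of either probe orientation. The binding step lasted 1 h in 1× PBS with 1% milk, 0.2 mg/ml BSA, 0.5% salmon testes DNA and 0.03% Triton X-100, using GST-tagged P. falciparum DNA-binding domains expressed in E. coli on an Agilent 4 × 180k array of primer-extended double-stranded 36-bp intergenic genomic probes plus negative controls. Alexa488 anti-GST antibody and a 488 nm scan detected bound protein.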

Sequence | gcPBM binding intensity (ln)
ATTTTTTCATATTCTACACACGTGAACAAATGAGTC [CACACA_site5635] | 7.21
CTGTATAAAACCAATGCATGTAAATATATTAATATA [TGCATGCA_site511] | 7.06
ATATATATTAATAGTTGTACTATTATAATATTACAA [XGTACX_site1213] | 7
ATAATTTCAATATTTAATATCATATATATATATTTT [GTGCAC_negctrl_site713] | 6.94
ATTTGTTCATTTGGTTGTACATAATTTATTTTTATA [XGTACX_site785] | 7.26
TATATATATGTGTTTACACACAATAATGAATTAAAA [CACACA_site4659] | 7.28
AAAAAAAATGATAATATACACACTTATGGGAGAGCG [CACACA_site2516] | 6.97
GTATATAAATATATATATATATATATATCTATATTT [CACACA_negctrl_site871] | 7.42
AAATATAATAATATATGTACATATATATATATATAT [XGTACX_site6980] | 9.73
TGTTATTTTAAAAAAAAAATTATTAACTTAAAAAAA [CACACA_negctrl_site1641] | 6.68
TATATTATATATATACTGCACTGTTTTACAAAATTA | 8.44
TATATATATATATGTGCACACATAAAGATATTATTT [CACACA_site3734] | 9.38
TGATAAGTATACTAAAGTACATGAAAAATAACTTCC [XGTACX_site6908] | 6.87
CTATTAAAAAAATTATGTACACAACGTCTCTATATA [XGTACX_site4813] | 7.01
TTCTTGTTCCTGAAAGTGCATATAACAAAAATAACA [GTGCAC_site9635] | 9.52
AATCATATTAGTATGGTGCAACATATATAAATATAT | 10.8
GACAATATTAAAACATGTACATGCATTTTATGAATA [XGTACX_site553] | 7.05
GCACTAAAAAAATAAACACACAGATTTATATAATAT [CACACA_site1381] | 6.83
TCATAAATATAAAGTGTGCACTTGAATAATATGTAT | 9.52
GTGTTGGGAAAAGGCATGCACTTTTTTTTTTTTTTT | 9.34
GGATAAGAGGCATATACACACAATTTAAAAAAATAA [CACACA_site4657] | 7.15
CAATATTTGTTATGGGTGCAAACCGCATATATATAA [GTGCAC_site9543] | 11
GTTAACAAATAATGCACACAAATGGATAAAATTATA [CACACA_site3725] | 7.68
TATATATATATAAGTGCACACTGAACCAAGAAAATT [CACACA_site5637] | 9.97

Sequence | gcPBM binding intensity (ln)
TTTATAAATATTCTCACACACTTTTTATTTTAACAA [CACACA_site6454] | 6.93
TTAAAAGTTATGGATACACACATATAAATATAGATT [CACACA_site7175] | 6.77
GGACTTAAATAAAATGGTACAGAATTTATATATATT [XGTACX_site8214] | 6.83
ATATATTTTTTTTAGCGTACATGCAAAAAAAAAAAA [XGTACX_site4590] | 7.26
TTAACATCTTCGTTGACACACAAAAAAAAAAATAAT [CACACA_site1819] | 7.1
AGAATGAAATAATATACACACAAAGGAAAAATGTAA [CACACA_site3911] | 6.76
CTTATAAGAATACTAGTGCACATAATTTAACGAAAA | 10.6
TACAAATATATAAAATGTACATATATATACATATTA [XGTACX_site3029] | 6.92
TACAAAATATATATGACACACATAAAAAAAAGTATA [CACACA_site1373] | 6.96
TTTCATATATATGAAACACACAAAGGAAAAAAAATT [CACACA_site4144] | 7.23
ATATTATATAATAATGCATGCACCTTATTTTCATTT [TGCATGCA_site405] | 11.3
CGCGCCCAGAAACACACACACACACCGATATATATA [CACACA_site5250] | 7.62
TTATATAATCCTTTCAAACACACAAAATATAATTAA [CACACA_site1830] | 6.91
TCATAAACATTATGCACACAAAAATAAAAAAAAATA [CACACA_site1115] | 7.52
TATATATATATGTGCACACATAAAGATATTATTTTT [CACACA_site3733] | 9.51
ATAAATAATATATATACACACATATCTATACATATT [CACACA_site487] | 7.05
ATCTCTACAAAGTGCACACACGTAAAAACATATATA [CACACA_site6046] | 10.8
AAATAAAAAGGGTGCACACAAAAATATATATATATA [CACACA_site1728] | 12.4
TTTGTAACTTCTTTCACACATATATATATATATATA [CACACA_site5603] | 9.76
TGTAGTCTGGAGAAACGTACATAGTATCTGGTAGCT [XGTACX_site2538] | 6.84
ACAAAAAAATAAGGTGCACACAAAAAAAAAAAAAAA [CACACA_site8171] | 12
TCACCATATAAACGTGCACACTACAAAAATATATAA [CACACA_site5413] | 11
AAGAAAATATATTCACATGAAGAATTAAAATAAAAC [TGCATGCA_negctrl_site119] | 7.14
